# Screens as filed in PubChem BioAssay.
# Only some compounds are listed: those with a hit (about 2.4% of all), similar ones and a draw of the others.
# D2 PAM-1: positive allosteric modulators of human D2 dopamine receptor; P14416; AID 624464; potentiation, % (no concentration beside the values); 360,000 tested, 0.23% active; DiscoveRx D2 beta-arrestin cells, luminescence, 90 min; 100% = 57 uM dopamine signal; in the data active means potentiation above about 50%; inconclusive means mostly about 30% to 49%
#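 PathHunter beta-arrestin assay in DiscoveRx D2 cells. Compounds were added with an EC20 of dopamine (50 nM final) for 90 min at 37 deg C. Luminescence was read 1 h after detection reagent, with 57 uM dopamine as the EC100 control.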
# D2 antagonist: antagonists of human D2 dopamine receptor; P14416; HEK293 TREx D2 cells, calcium flux, dopamine EC80; inhibition, % at 10 µM; 340,000 tested, 2% active; in the data active means inhibition above about 30%; inactive means below that, where a call was filed
#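 Dopamine at EC80 is the agonist stimulus; test compounds precede it by 180 s. Calcium flux read kinetically in a force-coupled, inducible HEK293 T-REx D2 cell line.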
# D2 ag-1: agonists of human D2 dopamine receptor | HEK293 T-REx D2 cells, calcium flux agonist mode | activation, % at 2 µM | 340,000 tested, 0.53% active | P14416;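 active means activation over 3 SD above normal in the single-dose calcium agonist read, cut at about 30% in these data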
#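 Agonism scored from kinetic calcium signal (1 read/sec, 180 s) following compound pin transfer, after a 10 s baseline. Cells: HEK293 Trex line expressing inducible D2 receptor coupled to calcium, dye-loaded after overnight culture at 30 C.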
# D2 ag-2: agonists of human D2 dopamine receptor (beta-arrestin); P14416; DiscoveRx PathHunter D2 beta-arrestin, luminescence, 90 min; 100% = 57 uM dopamine signal; activation, % (test concentration not listed); 360,000 tested, 0.084% active; in the data active means activation above about 40%; inconclusive means between about 15% and that limit
#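 DiscoveRx PathHunter D2 beta-arrestin cells (2,100/well) attached overnight, then compound-stimulated 90 min at 37 C in HBSS/10 mM HEPES/0.1% Tween-20 buffer; beta-galactosidase complementation read by luminescence after 1 h at ambient temperature. Dopamine 57 uM final (EC100) as control.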
# D2 PAM-2: positive allosteric modulators of human D2 dopamine receptor; 340,000 tested, 0.34% active; AID 485347; P14416; potentiation, % at 10 µM; HEK293 T-REx D2, calcium flux, EC20 dopamine potentiation;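 active means potentiation over 3 SD above the plate norm, cut at about 30% in these data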
#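 Primary screen. Calcium kinetics in induced HEK293 T-REx D2 cells: compound pre-addition 180 s, EC20 dopamine, 180 s more.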
# D3 ag: activates human D3 dopamine receptor beta-arrestin recruitment; shares compounds with D2 ag-1; DiscoveRx D3 beta-arrestin cells, luminescence, 90 min; Potency, µM (titrated, usually from 76.9 µM), hits mostly activators; 2,300 tested, 4% active; further: nearly all actives have a fitted effect of over 70% in size
# Target sequence (P35462 whole entry, looked up): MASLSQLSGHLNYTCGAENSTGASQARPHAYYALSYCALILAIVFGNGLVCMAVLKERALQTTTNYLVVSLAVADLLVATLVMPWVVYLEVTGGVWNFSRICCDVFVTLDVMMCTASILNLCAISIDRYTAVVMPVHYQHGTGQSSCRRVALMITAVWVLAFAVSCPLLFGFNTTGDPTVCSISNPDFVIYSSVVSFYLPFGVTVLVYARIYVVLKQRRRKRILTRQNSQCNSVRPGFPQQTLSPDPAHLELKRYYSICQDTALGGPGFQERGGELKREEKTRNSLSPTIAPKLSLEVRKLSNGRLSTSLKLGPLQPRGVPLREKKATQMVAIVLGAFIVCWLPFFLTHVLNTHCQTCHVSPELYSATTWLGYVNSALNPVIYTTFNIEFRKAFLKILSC
# D2 ag-3: D2 receptor agonism, beta-arrestin counterscreen; DiscoveRx PathHunter D2 beta-arrestin, luminescence, 90 min; response scale: percent relative to full dopamine signal; Potency, µM (titrated, usually from 76.9 µM), actives largely listed as activators; 2,300 tested, 5.9% active; shares compounds with D2 ag-1; AID 720507; further: nearly all actives have a fitted effect of over 70% in size
# Numbers stand for hits; n = inactive; u = inconclusive; x = no result given; ! = repeats disagree. Unless noted, the call rests on the fitted dose curve; in most records, active means well fitted activation curve with a large enough effect; inconclusive means small, poorly fitted or top-dose-only effect; inactive means flat fitted curve, though single readings scatter.
SMILES,D2 PAM-1,D2 antagonist,D2 ag-1,D2 ag-2,D2 PAM-2,D3 ag,D2 ag-3
CCN(CC)C(=O)c1cccc(NC(=O)CCc2nc3sc4c(c3c(=O)[nH]2)CCCC4)c1,n,n,n,n,n,n,n
c1ccc(SCCN2CCN(c3ccccc3)CC2)cc1,n,60.1,n,n,n,n,n
COc1ccccc1CNC(=O)COC(=O)c1ccc(N2CCCC2=O)cc1,n,n,n,n,n,n,n
COCc1cc(C)nc(OCC(=O)N/N=C/c2ccc(O)cc2)c1C#N,n,n,50,n,n,n,n
CCOC(=O)N1CCN(C/C(C)=C/c2ccccc2)CC1,n,63,63,u,n,n,u
COc1ccc(C(=O)NNC(=O)c2ccc(C(C)(C)C)cc2)cc1,n,n,n,n,x,x,x
O=C(Cc1cn2ccsc2n1)OCc1nc2ccccc2s1,n,n,n,n,n,x,x
CCCS(=O)(=O)NC(=O)C1(C)CCCN(C(=O)CCc2cccs2)C1 (stereo not given),n,x,x,n,x,x,x
Clc1ccc(CN2CCN(c3ccccc3)CC2)cn1,n,89.9,74.1,u,n,u,u
COc1ccc2c(c1)OC[C@H]1[C@H]2N2C(=O)CN(C)C(=O)[C@@]2(C)[C@H]1c1ccccc1,n,n,n,n,n,n,n
OC(COCc1ccc(Cl)cc1)CN1CCN(c2ccccn2)CC1 (stereo not given),n,84,83,45,n,u,u
CCn1nnc(NC(=O)c2ccc([N+](=O)[O-])o2)n1,n,n,n,n,n,x,x
Cc1ccc(-n2c(N)cc(=O)nc2SCC(=O)N2CCN(c3ccccc3)CC2)cc1,n,64,66,n,n,n,n
O=c1oc2ccc3ccccc3c2cc1-c1nnc(Nc2cc(C(F)(F)F)ccc2Cl)s1,x,x,n,x,n,x,x
COc1cccc(OC)c1OCCN1CCCC1,n,n,n,n,n,x,x
COC(=O)C1CCN(Cc2cn(Cc3ccccc3)nc2-c2cc3ccccc3o2)CC1,n,n,36.6,n,n,n,n
COc1ccc(/C=N/NC(=O)CCn2cnc3ccccc32)cc1,n,n,n,n,n,n,n
Cc1nc2ccccc2n1CCC(=O)O,n,n,n,n,n,x,x
CCC(C)(O)C(=O)N[C@H]1CCCN1C(=O)/C=C/c1ccccc1 (stereo not given in full),n,x,x,n,x,x,x
COc1ccc(C2OC(=O)CC2C(=O)NCc2ccc(F)cc2)cc1OC (stereo not given),n,n,n,n,n,n,n
COc1ccc(-c2ccc3c(c2)c(C#Cc2ccsc2)c(-c2cc(OC)cc(OC)c2)n3C)cc1,n,x,x,n,x,x,x
CN1CCN(S(=O)(=O)c2ccc(C(=O)Nc3ccccc3)cc2)CC1,n,n,n,n,n,x,x
COc1ccc(OC)c(CNc2ncnc3onc(-c4ccc(Cl)cc4)c23)c1,x,x,n,x,n,x,x
COCCn1nnnc1CN1CCSCC1,n,n,n,n,n,x,x
NC(=NC(=O)c1ccc(Cl)cc1)N1N=CCC1c1ccccc1 (stereo not given),n,n,49.7,n,n,n,n
SMILES,D2 PAM-1,D2 antagonist,D2 ag-1,D2 ag-2,D2 PAM-2,D3 ag,D2 ag-3
CC1CCCCN1c1c(S(=O)(=O)c2ccc(Cl)cc2)cnc2ccccc12 (stereo not given),x,x,n,x,n,x,x
c1ccc(CCNCC2COc3ccccc3O2)cc1 (stereo not given),n,n,31.9,n,n,n,n
COc1ccc2c(c1)[nH]c1c(=O)n(Cc3ccco3)cnc12,n,n,32,n,n,n,n
Nc1nc(CN2CCN(c3ccccc3F)CC2)nc(N2CCCc3ccccc32)n1,n,78.7,81.8,u,n,u,u
CC(C)c1nn2c(=O)cc(COC(=O)c3ccc(NC(=O)CCc4ccccc4)cc3)nc2s1,x,x,n,x,n,x,x
O=c1c2c3c(sc2nnn1CCCCOc1ccc(Cl)cc1)CCCC3,x,x,n,x,n,x,x
O=S(=O)(c1ccc(Br)s1)N1CCN(CCOc2ccccc2)CC1,n,53.0,43.2,n,n,u,n
COC(=O)C1CCN(Cc2nnc(-c3ccccc3)o2)CC1,n,66,45,u,n,4µM,n
O=C(O)C1CCCCC1C(=O)N1CC=C(c2ccccc2)CC1 (stereo not given),n,n,34.2,u,n,n,n
O=C(Nc1ccc(N2CCOCC2)cc1)c1ccc(S(=O)(=O)N2CCCCC2)cc1,n,n,n,n,n,n,n
O=C(NCCN1CCN(c2ccccc2)CC1)c1cccn2c(=O)c3cc(Cl)ccc3nc12,n,n,n,n,n,x,x
CCOc1ccc(N/C(N)=N/c2nc(C)cc(C)n2)cc1,n,x,x,n,x,n,u
CCOc1ccc(NC(=O)CCN2C(=O)CSc3ccccc32)cc1,n,n,n,n,n,x,x
O=C(CCN1CCN(c2ccccc2F)CC1)Nc1ccccc1F,n,86,55,n,n,u,u
COc1ccc(NC(=O)CCCn2c(=O)c3cccn3c3cccnc32)cc1Cl,x,x,n,x,n,x,x
CCC(C)c1ccc(NC(=S)NC2CCN(Cc3ccccc3)CC2)cc1 (stereo not given),n,x,x,n,n,x,x
Cc1ncsc1CCOC(=O)c1ccc(N2CCOCC2)c([N+](=O)[O-])c1,n,n,n,n,n,u,u
CCOC(=O)C1(CCOc2ccccc2)CCN(CCCn2cccn2)CC1,n,76.8,57.0,n,n,n,n
CCOC(=O)C1=CCN(Cc2ccccc2)CC1,n,101.0,82.7,76.6,n,n,u
COCc1cc(=O)n2c([nH]c3ccccc32)c1C#N,n,36.9,n,n,n,n,n
CCOC(=O)N1CCC(NC(=O)c2ccc(CS(=O)c3cccc(Cl)c3)o2)CC1 (stereo not given),n,54.1,43.6,n,n,n,n
COc1ccc(/C=C/c2nnc(NC(=O)CSc3ccc(C)cc3)s2)cc1,n,x,x,n,x,x,x
COc1ccc(-c2cc(C(=O)N3CCCC(C(F)(F)F)C3)c3ccccc3n2)cc1 (stereo not given),n,n,n,n,n,n,n
CC(=O)c1ccc(OCC(O)CN2CCN(c3ccccn3)CC2)cc1 (stereo not given),94,88,83,47,n,u,4µM
